Among the data in PubChem BioAssay (EPA / NIEHS) are outcome and AC50 values, retold here.

A short description of test [1]: Tanguay_ZF_120hpf_SNOU_legacy: (Legacy) Oregon State University Tanguay Lab 120 Hour Post-fertilization zebrafish Assay for Snout Malformation (AID 2283637). In short, it runs like this: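 Snout malformation read as a yes/no call on brightfield images of 120 hpf larvae (Tropical 5D strain). Static exposure began at 6 hpf on dechorionated embryos in 0.64% DMSO, with gain of signal analysed versus DMSO controls.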

Test [2] can be described thus: Tanguay_ZF_120hpf_JAW_legacy: (Legacy) Oregon State University Tanguay Lab 120 Hour Post-fertilization zebrafish Assay for Jaw Malformation (AID 2283638).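 As to AC50: active means more embryos with jaw malformation than DMSO controls.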 In short, it runs like this:
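Wild-type 5D embryos, chorion removed at 4 hpf, dosed singly from 6 hpf; 28C static, sealed, foil-covered, to 120 hpf. Endpoint: jaw defect yes/no (brightfield); mortality excludes scoring.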

A short description of test [3]: Tanguay_ZF_120hpf_OTIC_legacy: (Legacy) Oregon State University Tanguay Lab 120 Hour Post-fertilization zebrafish Assay for Otic Vesicle Malformation (AID 2283639). In short, it runs like this: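 Tropical 5D wild-type zebrafish embryos were exposed statically in sealed, foil-covered plates at 28C until 120 hpf, with 0.64% (vol/vol) DMSO final. Otic vesicle malformation was scored present/absent by brightfield microscopy, with DMSO as baseline.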

Test [4] can be described thus: Tanguay_ZF_120hpf_PE_legacy: (Legacy) Oregon State University Tanguay Lab 120 Hour Post-fertilization zebrafish Assay for Pericardial Edema (AID 2283640).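 As to AC50: potency for increased incidence of pericardial edema versus DMSO baseline.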 In short, it runs like this:
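Zebrafish larvae are exposed from early development to 120 hpf at 28C, with 0.64% DMSO final. Each surviving larva receives a yes/no pericardial edema call by brightfield imaging, analysed relative to the DMSO baseline.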

A short description of test [5]: Tanguay_ZF_120hpf_BRAI_legacy: (Legacy) Oregon State University Tanguay Lab 120 Hour Post-fertilization zebrafish Assay for Brain Malformation (AID 2283641). The gist of the method: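 Static exposure of staged wild-type embryos until 120 hpf, kept at 28C with light excluded and final DMSO of 0.64% (vol/vol). Presence or absence of brain malformation was noted under brightfield; mortality precluded scoring.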

Test [6] can be described thus: Tanguay_ZF_120hpf_SOMI_legacy: (Legacy) Oregon State University Tanguay Lab 120 Hour Post-fertilization zebrafish Assay for Somite Malformation (AID 2283647). In short, it runs like this:
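Somitogenesis defects are recorded as binary calls in whole larvae at 120 hpf after continuous static chemical exposure starting at 6 hpf in dechorionated 5D embryos. DMSO serves as negative control and baseline.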

Test [7] can be described thus: Tanguay_ZF_120hpf_CFIN_legacy: (Legacy) Oregon State University Tanguay Lab 120 Hour Post-fertilization zebrafish Assay for Caudal Fin Malformation (AID 2283649). In short, it runs like this:
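Single dechorionated 5D wild-type embryos are dosed at 6 hpf (final DMSO 0.64%) and held statically at 28C. Caudal fin malformation is recorded as present or absent at 120 hpf under brightfield, excluding dead embryos.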

The nature of test [8]: Tanguay_ZF_120hpf_PIG_legacy: (Legacy) Oregon State University Tanguay Lab 120 Hour Post-fertilization zebrafish Assay for Pigmentation Malformation (AID 2283650). The gist of the method:
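Pronase dechorionation at 4 hpf; embryos plated at 6 hpf, one per well; static exposure, sealed and foil-covered, 28C, to 120 hpf; pigmentation read by brightfield, binary; DMSO 0.64% baseline, 5uM trimethyltin chloride positive control.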

Test [9] in a line: Tanguay_ZF_120hpf_CIRC_legacy: (Legacy) Oregon State University Tanguay Lab 120 Hour Post-fertilization zebrafish Assay for Circulatory Malformation (AID 2283651). In short, it runs like this: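 Tropical 5D wild-type embryos, dechorionated with pronase at 4 hpf, were placed singly in wells at 6 hpf and exposed statically at 28C to 120 hpf (0.64% DMSO final). Circulatory malformation was scored present/absent by brightfield microscopy.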

Test [10] is described as follows: Tanguay_ZF_120hpf_PFIN_legacy: (Legacy) Oregon State University Tanguay Lab 120 Hour Post-fertilization zebrafish Assay for Pectoral Fin Malformation (AID 2283648).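 Also: each larva judged yes or no for fin defect by brightfield with dead larvae skipped.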 The gist of the method:
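5D WT zebrafish; pronase dechorionation 4 hpf; 1 embryo/well at 6 hpf; static exposure to 120 hpf, 28C, sealed, foil-covered; final DMSO 0.64% v/v; 5 uM trimethyltin chloride positive control; fin defect scored yes/no.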

Results filed as inconclusive are left out. Calls of active or inactive are those of the source. The calls were made as follows: active = hit-call score of the fitted dose curve at least 0.9, where 1 is the maximum; inconclusive = response in the unintended direction; inactive = score below 0.9.

For the molecule `c1ccc2c(c1)Cc1ccccc1-2`, the result in test [1], in test [2], in [3], in [4], in [5] and in [6] was inactive. Besides, the molecule was classed as inactive in test [7] and in test [8].
For `Cc1oc(-c2ccccc2)nc1CCOc1ccc(C[C@H](Nc2ccccc2C(=O)c2ccccc2)C(=O)O)cc1`, the result in [2], in test [3], in test [4], in [5], in [6] and in test [7] was inactive. Further, the outcome in [8] was inactive.
In the case of `N#C[C@@H]1CC(F)(F)CN1C(=O)CNC1CC2CCC(C1)N2c1ncccn1` (some centres undefined), the outcome in test [2], in [3], in test [5], in test [6], in [7] and in test [8] was inactive. In addition, the molecule was called inactive in test [9].
For `CCCCCCCCCCCCCCCS(=O)(=O)Oc1ccccc1`, the outcome in test [2], in test [3], in [4], in test [6], in test [7] and in test [8] was inactive. Moreover, in [9], the outcome was inactive.
As to `CC(O)CO` (centres undefined), the call in test [3], in [4], in test [5], in test [6], in test [10] and in test [7] was inactive. The call in test [8] and in [9] was inactive.
As to `NC(=O)N(O)[C@@H]1C=C[C@H](Oc2cccc(Oc3ccc(F)cc3)c2)C1`, the result in test [2], in test [4], in [5], in test [6], in test [7] and in test [8] was inactive.
For the molecule `c1ccc2cc3c(ccc4ccccc43)cc2c1`, the concentration at half-maximal activity (AC50) in [2] is 49.1 µM (active); in test [3], 40.6 µM (active); in test [4], 33.4 µM (active); in test [5], 48.5 µM (active). The molecule was classed as inactive in test [6], in test [7], in test [8] and in test [9].
For the molecule `CCc1nn(C2CCCCC2)c2cc(C3(C#N)CCC(C(=O)O)CC3)ccc12` (centres undefined), the half-maximal activity concentration (AC50) is 0.332 µM (active) in test [2]; 3.66 µM (active) in test [3]; 0.27 µM (active) in [4]; 2.71 µM (active) in test [5]; 0.506 µM (active) in test [6]; 0.15 µM (active) in [7]. Further, the outcome in test [8] and in test [9] was inactive.
As to `CN1CCN(c2ccccc2/C=C2\SCCN(c3ccc(Cl)c(Cl)c3)C2=O)CC1`, the molecule was called inactive in test [2], in test [3], in test [4], in [5], in test [6] and in test [7]. Also, the result in test [8] and in test [9] was inactive.
On to `O=c1c(-c2ccc(O)cc2)coc2cc(O)ccc12`, for which the molecule was classed as inactive in test [2], in [3], in test [4], in test [6], in test [8] and in [9].
With `CCCCC(CC)COC(=O)CCCCC(=O)OCC(CC)CCCC` (centres undefined), the call in [2], in [3], in test [4], in test [5], in test [6] and in test [7] was inactive. Besides, the molecule was called inactive in test [8] and in test [9].
Turning to `CCCCCCCCCCCCc1ccccc1S(=O)(=O)O`, the molecule was classed as inactive in test [3], in test [4], in [6], in [10], in [7] and in test [9].
On to `CC(C)CCCCCCOC(=O)CCCCC(=O)OCCCCCCC(C)C`, for which the result in test [2], in test [3], in [4], in [5], in test [6] and in [7] was inactive. In addition, the molecule was called inactive in [8] and in test [9].
In the case of `CCN(CC)CCNc1ccc(CNC=O)c2sc3ccc(OC)cc3c(=O)c12`, the call in [2], in test [4], in [5], in [6], in test [7] and in [8] was inactive. In addition, the molecule was classed as inactive in test [9].
As for `Oc1cc2ccccc2c2ccccc12`, the AC50 in test [2] is 9.87 µM (active); in [3], 10.8 µM (active); in [4], 31.9 µM (active); in [5] it was 36.2 µM (active); in test [6], 12.4 µM (active); in test [7], 36.5 µM (active). Moreover, the values for the AC50 in [8] and in [9] were 12.9 µM (active) and 10.2 µM (active), respectively.
As for `OCCC(F)(F)C(F)(F)C(F)(F)C(F)(F)C(F)(F)C(F)(F)C(F)(F)C(F)(F)F`, the call in [5], in test [6], in test [7], in test [8] and in test [9] was inactive.
As to `O=C(O)c1ccccc1C(c1ccc(O)cc1)c1ccc(O)cc1`, the molecule was classed as inactive in test [2], in test [3], in test [4], in [6], in test [7] and in [8]. Also, the molecule was classed as inactive in test [9].
As for `C=C(C)C(=O)OCCC(F)(F)C(F)(F)C(F)(F)C(F)(F)C(F)(F)C(F)(F)F`, the molecule was called inactive in test [3], in test [4], in [7], in test [8] and in test [9].
Turning to `CCCCCCCCCCCCN1CCCC1=O`, the figures for the AC50 in test [2], in test [4] and in test [7] were 46.6 µM (active), 35.8 µM (active) and 41 µM (active), respectively. The call in [3], in [5], in [6], in test [8] and in [9] was inactive.
Regarding `Oc1cccc(O)c1`, the result in test [2], in [3], in [4], in test [5], in test [6] and in test [8] was inactive. Moreover, in test [9], the call was inactive.
Take `CC#C[C@]1(O)CC[C@H]2[C@@H]3CCC4=CC(=O)CCC4=C3[C@@H](c3ccc(N(C)C)cc3)C[C@@]21C`: the molecule was called inactive in [2], in test [6], in [7], in test [8] and in test [9]. Moreover, the half-maximal activity concentration (AC50) in test [4] is 73.3 µM (active).
As to `Cc1cc(CCN2CCN(c3nsc4ccccc34)CC2)cc2c1NC(=O)CC2(C)C`, the concentration at half-maximal activity (AC50) is 3.26 µM (active) in test [2]; 6.42 µM (active) in [3]; 2.96 µM (active) in test [4]; 5.16 µM (active) in test [5]; 3.88 µM (active) in [6]; 6.48 µM (active) in [7]. For the same molecule, the AC50 in test [8] is 6.31 µM (active); in [9], 5.83 µM (active).
With `CC(=O)NC1(c2cccc(F)c2)CCN(CC[C@@]2(c3ccc(Cl)c(Cl)c3)CN(c3ccccc3)C(=O)CO2)CC1`, the result in [3], in test [4], in test [5], in test [6], in test [10] and in test [7] was inactive. Also, the call in test [8] and in test [9] was inactive.
As to `CC1=C(/C=C/C(C)=C/C=C/C(C)=C/C(=O)O)C(C)(C)CCC1`, the AC50 in test [2] was 0.144 µM (active); in [3], 0.211 µM (active); in test [4], 0.193 µM (active); in test [5], 0.237 µM (active); in test [6] it was 0.323 µM (active); in test [7], 0.186 µM (active). The half-maximal activity concentration (AC50) in test [8] was 0.252 µM (active). In addition, the call in test [9] was inactive.
In the case of `CCCCCCCC(=O)O`, the outcome in test [2], in test [3], in [4], in [5], in test [6] and in test [7] was inactive. For the same molecule, the molecule was called inactive in [8] and in [9].
In the case of `COc1ccc([N+](=O)[O-])cc1N`, the molecule was called inactive in [2], in test [3], in test [4], in test [6], in test [7] and in [9].
For `OCCC(F)(F)C(F)(F)C(F)(F)C(F)(F)C(F)(F)C(F)(F)F`, the outcome in [2], in test [3], in test [4], in [5], in test [6] and in test [7] was inactive. The result in [8] and in [9] was inactive.
Consider `O=C(OCCOCCOC(=O)c1ccccc1)c1ccccc1`, for which the outcome in test [2], in test [3], in test [4], in [5], in test [7] and in test [8] was inactive. Moreover, the molecule was classed as inactive in [9].
Regarding `CCCCCCC(=O)O`, the result in test [2], in test [3], in [4], in test [5], in test [6] and in [7] was inactive. The outcome in test [8] and in test [9] was inactive.
For the molecule `CC[C@H](c1ccc(O)cc1)[C@@H](CC)c1ccc(O)cc1`, the outcome in [2], in test [3], in test [4], in test [5], in test [6] and in test [7] was inactive. Also, the call in test [8] and in test [9] was inactive.
On to `CCc1ccc(CCOc2ccc(CC3SC(=O)NC3=O)cc2)nc1` (centres undefined), for which the outcome in [2], in [3], in [4], in test [5], in [6] and in test [7] was inactive. The molecule was classed as inactive in [8] and in test [9].
In the case of `OC1CCC(C2CCCCC2)CC1` (centres undefined), the molecule was classed as inactive in test [2], in [3], in test [4], in [5], in test [6] and in [7]. The outcome in test [8] and in test [9] was inactive.
On to `CCCOc1sc(C(=O)N2CCC(c3cc(CN)ccc3F)CC2)c(C)c1Br`, for which the molecule was classed as inactive in [2], in test [3], in [4], in test [5], in test [6] and in [9].
